About 83,000 compounds went through this panel and 20% of them were active in at least one assay; those are over-represented in the sample as a whole.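 Note: values are percent growth. 100 is the growth of untreated cells, values between 100 and 0 indicate rising inhibition; between -100 and 0 indicates cell death.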 Calls of active or inactive are those of the source. Rule for the calls: active = growth percent below 10; inactive = the rest.

This assay relates to IGROV1 ovarian. The assay can be described thus: NCI-60 one-dose screen, 48 h (100 = growth as untreated, 0 = no growth, -100 = all killed). The conditions noted are these: 10 µM unless noted.
With `COc1ccc(-c2c(-c3ccc(OC)c(O)c3)cnc3ncnn23)cc1`, the growth is 110% (inactive).

For the compound `O=C(Nc1ccc(F)cc1F)c1cc(Br)ccc1O`, the growth was 15.5% (inactive).

As for `COc1ccc(-c2cc(=O)c3c(OC)c4ccoc4c(/C=C/C=O)c3o2)cc1`, the growth was 72.7% (inactive).

In the case of `Cc1nc(Nc2cn[nH]c2C(=O)Nc2ccc(CN3CCN(C)CC3)cc2)c2ccsc2n1`, the growth was 77.2% (inactive).

In the case of `O=[N+]([O-])c1cc2c(ccc3occc32)o1`, the growth was 27.1% (inactive).

For the compound `CN1CCN(c2nc(Nc3ccc(O)cc3)nc3ccccc23)CC1`, the growth was 52.1% (inactive).

As to `Nc1ncnc(N)c1NC(=O)c1ccc(OCc2ccccc2)cc1`, the growth is 106% (inactive).

For the compound `CSc1nc2c(c(=O)[nH]1)N=C1c3ccccc3C(=O)C1C(c1ccc(F)cc1)N2` (stereo not drawn), the growth was 58.3% (inactive).

Regarding `COc1ccc(-c2nc(-c3ccccn3)c(-c3ccccn3)n2CC(C)C)cc1OC1CCCC1`, the growth was 19.6% (inactive).

For the compound `O=C1NC(=S)NC(=O)C1=Cc1cn(Cc2cn(Cc3cccc4ccccc34)nn2)c2ccccc12`, the growth is 82.6% (inactive).

As for `O=C(Nc1ccc(Br)cc1F)c1cc(Cl)ccc1O`, the growth was 14.1% (inactive).

As for `CN1C(=O)N(C)C2Nn3c(s/c(=C4\C(=O)N(CCc5ccccc5)c5ccccc54)c3=O)=NC21` (stereo not drawn), the growth was 83% (inactive).

For the compound `CC(=O)c1ccc(Cc2ccc(C(C)=O)s2)s1`, the growth is 96.1% (inactive).

With `O=c1oc2ccc(F)cc2c(=O)n1-c1ccc(F)cc1F`, the growth is 30.1% (inactive).

With `O=C(Nc1ccc(-c2nc3cc4ccccc4cc3[nH]2)cc1)c1cccc(Br)c1`, the growth is 33.2% (inactive).

Take `CCOc1c(Br)cc(C2C(C(=O)OC)=CN(C)C=C2C(=O)OC)cc1OC`: the growth was 67.7% (inactive).

As for `COc1ccc(Cn2c(Br)c3c(c2-c2cc(OC)c(OC)c(OC)c2)CCc2sc(NC(=O)c4ccc(OC)cc4)nc2-3)cc1`, the growth is 79.2% (inactive).

Take `O=C1c2cc(Br)ccc2Oc2cc([N+](=O)[O-])ccc2N1c1ccc(I)cc1F`: the growth is 97.9% (inactive).

With `COc1ccc(Nc2nc(N/N=C/c3ccc(O)cc3)nc(Nc3ccc([N+](=O)[O-])cc3)n2)cc1`, the growth was 121% (inactive).

Turning to `Nc1ccn(C2O[C@H](CO)[C@@H](O)[C@H]2O)c(=O)n1` (stereo partly drawn), the growth was 82.9% (inactive).

On to `CCN1C(=O)N(CC)C2C1NN=c1s/c(=C3\C(=O)N(C(C)C)c4ccccc43)c(=O)n12` (stereo not drawn), for which the growth was 36.5% (inactive).

Consider `CC1(C)CC2(C)OC2C2(C1)N=NC(=Nc1ccccc1)O2` (stereo not drawn), for which the growth was 89.6% (inactive).

Turning to `COc1cc(C(C)n2cc(-c3ccccc3)nn2)ccc1OC1CCCC1` (stereo not drawn), the growth was 70.9% (inactive).

`COC(=O)C1=C(C)NC(C)=C(C(=O)OC)C(N2C(=O)CCC2=O)C1` (stereo not drawn): the growth is 99.3% (inactive).

`O=c1oc2ccc(Cl)cc2c(=O)n1-c1ccc(Cl)cc1F`: the growth was 14.3% (inactive).

As for `COc1ccc2sc(N(Cc3cccnc3)C(=O)c3ccc(C#N)cc3)nc2c1`, the growth was 98.1% (inactive).

Take `O=C(O)CCCN1C(=O)C2C3CCC(C3)C2C1=O` (stereo not drawn): the growth is 102% (inactive).

Consider `CN1C(=O)N(C)C2(c3ccccc3)OC(=S)NC12c1ccccc1` (stereo not drawn), for which the growth was 103% (inactive).

For `Nc1nonc1-n1nncc1-c1cccnc1`, the growth was 103% (inactive).

Consider `COc1cc(C(C)n2cc(-c3ccccc3)nn2)ccc1OC1CCCCC1` (stereo not drawn), for which the growth is 77.2% (inactive).

With `Nc1ccc(-c2nn3c(CCC(=O)c4nc5ncccc5[nH]4)nnc3s2)c(O)c1`, the growth is 70.9% (inactive).

For `O=NN(C(=O)NC1CCC(C(=O)O)CC1)C1CCC(C(=O)O)CC1` (stereo not drawn), the growth was 107% (inactive).

As for `COc1ccc(OC)c(/C=C/C(=O)c2c(C)nc3ccccc3c2/C=C/c2ccccc2)c1`, the growth was 52.6% (inactive).

As to `Cc1nc(Nc2ccccn2)sc1C(=O)/C=C/c1ccc(Cl)cc1`, the growth is 13.9% (inactive).

Take `O=C(Nc1ccc(-c2nc3ccc(NC(=O)c4ccc(Cl)cc4)cc3[nH]2)cc1)c1ccc(Cl)cc1`: the growth was 45.1% (inactive).

Turning to `O=C(COc1cc(O)c2c(=O)cc(-c3ccccc3)oc2c1)Nc1ccccc1C(F)(F)F`, the growth was 40.3% (inactive).

Take `COc1ccc(CCN2C(=O)CCSC2=S)cc1OC`: the growth is 107% (inactive).

For `COc1ccc(Cn2c(Br)c3c(c2Br)-c2nc(N)sc2CC3)cc1`, the growth was 34.7% (inactive).

The values are drawn from PubChem BioAssay (NCI).
